The source of these data is PubChem BioAssay (NCI).

Holding throughout (test): NCI-60 one-dose screen, 48 h (100 = growth as untreated, 0 = no growth, -100 = all killed)
What all share (conditions): 10 µM

The subject of assay [1] is 786-0 renal.
Assay [2] has as its system MALME-3M melanoma.
For assay [3], the system named is MDA-MB-231 breast.
Assay [4] deals with SF-268 CNS.
Assay [5] relates to SF-295 CNS.
In assay [6] the test system is UACC-257 melanoma.
Assay [7] has as its system U251 CNS.
Assay [8] concerns PC-3 prostate.
Assay [9] relates to UACC-62 melanoma.
Assay [10] deals with SK-MEL-2 melanoma.
The test system of assay [11] is SN12C renal.
Assay [12] concerns UO-31 renal.
Assay [13] has as its system TK-10 renal.
Assay [14] concerns ACHN renal.
Assay [15] deals with A498 renal.
In assay [16] the test system is OVCAR-5 ovarian.
For assay [17], the system named is OVCAR-3 ovarian.
Assay [18] relates to HS 578T breast.
For assay [19], the system named is NCI/ADR-RES ovarian.
In assay [20] the test system is BT-549 breast.

Compounds without any hit were thinned out: in the full panel of roughly 83,000, 20% have a hit.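 Step 1: grow cells in 96-well plates. Step 2: add test compound at a single concentration. Step 3: incubate 48 h. Step 4: record percent growth.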 Unmarked numbers belong to inactive results. Calls of active or inactive are those of the source. Rule for the calls: active = growth percent below 10; inactive = the rest.

For the compound `O=C1S/C(=C\c2ccc([N+](=O)[O-])cc2)C(=O)N1CCN1CCCCC1`, the growth in assay [1] is 105%; in [2], 118%; in assay [3] it was 102%; in assay [4] it was 112%; in [5], 111%; in [6], 112%. Also, the growth was 102% in assay [7]; 94.3% in assay [8]; 99.6% in assay [9]; 111% in assay [10]; 98.5% in assay [11]; 102% in assay [12]. Moreover, the growth in [13] is 106%; in assay [14] it was 103%; in [15], 126%; in assay [16], 114%; in [17], 116%; in [18], 115%. In addition, the growth was 109% in [19] and 118% in assay [20].

In the case of `Cn1cc(-c2cc(N)n3nc(-c4cn(C)c5ccccc45)cc3n2)c2cc(F)ccc21`, the growth is -89.4% (active) in [1]; -78.5% (active) in assay [2]; -56% (active) in assay [3]; -63.1% (active) in assay [4]; -72.6% (active) in [5]; -86.4% (active) in assay [6]. Moreover, the growth in assay [7] was -77% (active); in assay [8], -28% (active); in assay [9], -67.7% (active); in assay [10] it was -92.5% (active); in [11], -67% (active); in assay [12], -82.4% (active). The growth in assay [13] was -58.6% (active); in [14] it was -89.4% (active); in [15], -68.9% (active); in assay [16], -52.6% (active); in assay [17] it was -75% (active); in assay [18], -24.1% (active). Moreover, the growth in assay [19] was -21.1% (active); in [20], -69.9% (active).

With `COC(=O)CNC(=O)COc1c(OC)c(OC)cc2oc(-c3cccc(C(=O)Nc4ccc(Cl)cc4)c3)cc(=O)c12`, the growth in assay [1] is -24.3% (active); in [2] it was -26.1% (active); in [3], -1.24% (active); in assay [4], 21.9%; in assay [5], 21.4%; in assay [6] it was 58.7%. Besides, the growth in assay [7] is 11.7%; in assay [8], 34.7%; in [9], 12.7%; in assay [10], 12.7%; in [11], 41%; in [12], 66.5%. Further, the growth was 130% in assay [13]; 47.2% in assay [14]; 119% in assay [15]; 90.7% in assay [16]; 55.6% in [17]; -3.95% (active) in [18]. For the same compound, the growth in assay [19] is 47.5%; in assay [20], 1.95% (active).

For the compound `COc1ccccc1-n1cc(C#N)c(N)c1C(=O)c1ccc(Cl)cc1Cl`, the growth in assay [1] is 52.8%; in assay [2], 37.6%; in assay [3] it was 46.4%; in assay [4], 47.3%; in assay [5] it was 19.9%; in [6] it was 52.7%. Moreover, the growth in assay [7] is 16.6%; in assay [8], 18.8%; in assay [9] it was 26.9%; in assay [10], -51.3% (active); in assay [11] it was 35%; in [12], 42.4%. In addition, the growth in assay [13] is 55.8%; in [14], 48.3%; in [15], -0.709% (active); in assay [16] it was 49.9%; in [17], 17.8%; in assay [18] it was -2.89% (active). For the same compound, the growth in assay [19] is 16.4%; in assay [20] it was 31.4%.

For `C#CCOc1cc(N(CC)CC)ccc1C(C(=O)NC(C)(C)C)N(C(=O)C1CCc2cc(F)ccc2O1)c1ccc(F)cc1F` (stereo not given), the growth in [1] is 53.9%; in assay [2], 62.1%; in assay [3], 55.4%; in [4], 50.6%; in assay [5], 33.2%; in assay [6], 29.6%. Moreover, the growth in assay [7] was 27.1%; in [8], 15%; in [9], 29.1%; in assay [10] it was -30.4% (active); in assay [11], 47.1%; in assay [12] it was 27.7%. For the same compound, the growth in [13] was 61.3%; in assay [14] it was 24.7%; in assay [15], 68.9%; in assay [16], 64%; in assay [17], 33.4%; in [18], 70.6%. For the same compound, the results for the growth in assay [19] and in assay [20] were 53.1% and 31.1%, respectively.

As for `COc1ccc(Cc2nn(CC(=O)N/N=C/c3ccc(Br)cc3)c(=O)c3c(C)noc23)cc1`, the growth in [1] is -53.2% (active); in assay [2], -8.55% (active); in assay [3] it was 21.1%; in assay [4], 37.3%; in assay [5], -4.74% (active); in [6] it was 72.2%. In addition, the growth was -27.7% (active) in assay [7]; 43.9% in assay [8]; 54.3% in assay [9]; 7.39% (active) in assay [10]; 12.4% in assay [11]; -15.7% (active) in assay [12]. Moreover, the growth in assay [13] is -0.687% (active); in assay [14], 5.6% (active); in assay [15], 21.3%; in [16], 59%; in [17], 28.5%; in [18], 2% (active). For the same compound, the growth in assay [19] is 41.1%; in [20], 50%.

As to `CCOC(=O)c1ccc(NC(=O)CSC(CC(=O)c2sc(Nc3ccccn3)nc2C)c2ccccc2F)cc1` (stereo not given), the growth is -12.5% (active) in assay [1]; 34.2% in [2]; 10.5% in [3]; -0.243% (active) in [4]; 0.23% (active) in assay [5]; 39% in [6]. Further, the growth is -70.4% (active) in [7]; 0.809% (active) in assay [8]; 11.8% in [9]; -31.2% (active) in [10]; -14.8% (active) in assay [11]; -2.98% (active) in assay [12]. The growth is 28.7% in assay [13]; 12.1% in assay [14]; -1.49% (active) in assay [15]; -6.86% (active) in assay [16]; 6.5% (active) in [17]; 8.86% (active) in [18]. For the same compound, the growth is 10.5% in assay [19] and -9.95% (active) in [20].
